Bioassay records deposited in PubChem BioAssay by The Scripps Research Institute Molecular Screening Center.
Shown are actives, neighbours in structure and some others; about 2.9% of the full set was active somewhere.
ADAM17 inh: ADAM17 inhibition, QFRET primary screen. AID 720648. hit rate 0.83% among 370,000. inhibition, % at 6.95 µM. recombinant ADAM17, EDANS/DABCYL FRET peptide cleavage. P78536;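 active = inhibition above the mean of compounds lying between control limits plus 3 SD, set per campaign, cut at about 8.5% in these data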;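 also: 0% = DMSO-only wells as the low control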
PLCb3 inh: inhibitors of human phospholipase C beta3; Q01970; AID 720704; hit rate 0.18% among 370,000; inhibition, % at 12.2 µM; Purified PLC-beta3, fluorogenic substrate, fluorescence; in the data active = inhibition above about 11%;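 also: 0% = median of compound wells on plate and 100% = full blocker control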
ADAM10 inh: ADAM10 inhibition, QFRET primary screen; O14672; recombinant ADAM10, EDANS/DABCYL FRET peptide cleavage, 3 h; inhibition, % at 7 µM; hit rate 0.62% among 370,000;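 active = inhibition above a per-campaign cutoff equal to the mean of compounds falling between control-based bounds plus 3 SD, cut at about 20% in these data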;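 also: 0% = DMSO wells while the 100% control is not disclosed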
Target sequence (O14672 214-748 limits assumed): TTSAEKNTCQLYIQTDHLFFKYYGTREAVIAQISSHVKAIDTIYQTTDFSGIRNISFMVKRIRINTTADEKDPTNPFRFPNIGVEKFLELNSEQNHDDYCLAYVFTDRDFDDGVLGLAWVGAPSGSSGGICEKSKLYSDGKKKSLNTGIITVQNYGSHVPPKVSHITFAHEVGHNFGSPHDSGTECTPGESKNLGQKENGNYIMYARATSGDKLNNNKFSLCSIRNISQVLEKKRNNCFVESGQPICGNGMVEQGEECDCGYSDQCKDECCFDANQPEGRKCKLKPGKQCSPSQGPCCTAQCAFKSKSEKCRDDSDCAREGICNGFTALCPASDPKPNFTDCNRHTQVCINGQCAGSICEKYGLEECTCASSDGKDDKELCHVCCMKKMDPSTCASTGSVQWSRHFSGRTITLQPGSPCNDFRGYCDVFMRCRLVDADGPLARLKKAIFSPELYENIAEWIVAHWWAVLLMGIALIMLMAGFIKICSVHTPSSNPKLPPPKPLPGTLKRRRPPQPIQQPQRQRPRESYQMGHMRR
KLK7 zymogen act: proKLK7 (human) activation, primary screen; P49862; purified proKLK7, EDANS-DABCYL substrate fluorescence; 100% is mature enzyme control, 0% vehicle; activation, % at 7 µM; hit rate 0.9% among 370,000; AID 652039;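 active = activation above the mean of all tested compounds plus 3 SD, computed per campaign excluding outliers beyond control limits, cut at about 13% in these data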
PLC-gamma1 inh: inhibitors of human phospholipase C gamma1; purified PLC-gamma1, fluorogenic substrate, fluorescence; inhibition, % at 12.2 µM; hit rate 0.84% among 370,000; in the data active = inhibition above about 9.5%
ADAM10 confirm: confirmation of inhibitors of human ADAM10; AID 743208; hit rate 1% among 2,100; ADAM10 QFRET peptide cleavage, EDANS fluorescence; shares compounds with ADAM10 inh; inhibition, % at 6.95 µM;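 active = inhibition above about 20% chosen separately for each screening run, limit read from the data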;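 also: 0% = DMSO wells and 100% = marimastat wells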
ADAM17 counter: ADAM17 inhibition, counter-screen for ADAM10 exosite hits; inhibition, % at 6.95 µM; AID 743214; hit rate 0.5% among 2,100; ADAM17 QFRET peptide cleavage, EDANS fluorescence; shares compounds with ADAM10 inh;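 active = mean triplicate inhibition above the solvent-only control wells' mean plus 3 SD, cut at about 12% in these data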;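 also: 0% = DMSO wells and 100% = marimastat wells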
* marks the source's active call; other numbers are inactive results; i = inactive; / = no result shown.

SMILES	ADAM17 inh	PLCb3 inh	ADAM10 inh	KLK7 zymogen act	PLC-gamma1 inh	ADAM10 confirm	ADAM17 counter
C#CCN(C[C@H]1[C@H](OC(=O)NCc2ccco2)[C@H](OC(=O)NCc2ccco2)C[C@H]2C(=O)N(c3ccccc3)C(=O)[C@@H]12)S(=O)(=O)c1ccc(C)cc1	8	2	21*	1	2	8	2
C[C@H]1C2CC(OC(=O)NCCCc3ccccc3)C(C2)[C@H]2CCCCN21 (stereo not given in full)	-4	-1	-10	0	-1	/	/
CCCN(CC(=O)Nc1cc(Cl)cc(Cl)c1)CC(=O)Nc1ccc(F)c(F)c1F	13*	2	28*	0	4	12	3
Cc1ccc(-c2csc(C(C)(O)c3cccc(F)c3)n2)cc1C (stereo not given)	4	-2	13	0	-1	/	/
O=C(CCNC(=O)c1ccco1)NCCc1ccc(Cl)cc1	-1	-2	-10	0	-1	/	/
Cc1ccc(C(=O)NNC(=S)NC(=O)c2ccccc2)cc1	5	2	24*	0	7	1	1
O=C(N[C@@H](Cc1ccccc1)C(=O)OCc1ccccc1)c1nc[nH]c1C(=O)NCc1ccccc1	8	1	21*	1	2	7	2
CN(C(=O)c1cncc(Br)c1)c1c(N)n(Cc2ccccc2)c(=O)[nH]c1=O	-1	-2	82*	0	4	1	0
N#Cc1ccccc1OCCN1C(=O)c2ccccc2C1=O	-3	1	-1	0	1	/	/
COC(=O)c1cc(-c2ccc(Br)cc2)n[nH]1	-2	3	4	-1	-1	/	/
CC(=O)c1ccc(NC(=S)NC(C)c2ccc(Cl)cc2Cl)cc1 (stereo not given)	8	-4	24*	1	2	4	1
Cc1cc(C)n(CC(O)Cn2c3ccc(Br)cc3c3cc(Br)ccc32)c(=O)n1 (stereo not given)	8	1	20*	0	2	6	2
COc1cc(OC)cc(C(=O)NNC(=O)CCC(=O)c2cccs2)c1	-6	-9	-14	0	-3	/	/
COc1ccc(N2CCN(C(=O)CN(c3ccc(OC)cc3)S(=O)(=O)c3ccccc3)CC2)cc1	1	-7	21*	0	0	3	-1
CCCCNS(=O)(=O)CC1NCc2ccc(C)cc21 (stereo not given)	-2	-8	-4	-1	-7	/	/
CC(C)C[C@H](NC(=O)c1[nH]cnc1C(=O)N[C@H](C)c1ccccc1)C(=O)OC(C)(C)C	9	4	25*	2	1	4	2
O=C1CC(c2ccccc2Oc2cccc(Cl)c2)C(n2cncn2)C(=O)C1C1NCCc2ccccc21 (stereo not given)	0	-12	23*	0	-6	-1	-1
CCCCOc1cccc(C(=O)Nc2ccc(S(=O)(=O)Nc3nnc(CC)s3)cc2)c1	1	-5	21*	0	3	1	0
Cc1cccc(N2CCN(S(=O)(=O)c3ccc4c(c3)NC(=O)CS4)CC2)c1C	8	-8	23*	0	-4	8	2
Cc1ccc(C(=O)c2ccccc2C(=O)OCC(=O)Nc2cccc([N+](=O)[O-])c2)cc1	7	5	27*	0	2	6	1
O=C(c1[nH]c(C(F)(F)F)nc1-c1ccccc1)N1CCN(c2cccc(C(F)(F)F)n2)CC1	-5	-11	-58	0	-8	/	/
FC(F)(F)c1ccc(-c2nc(=S)[nH][nH]2)cc1	3	-6	25*	0	4	1	2
Cc1cc(N2CCOCC2)n2cc(-c3ccc(F)cc3)nc2n1	-64	-80	-172	4	-51	/	/
ON=C1c2ccccc2-c2ccc(Br)cc21	8	1	26*	1	3	2	1
